Results as given in the supplement of paper PMC6555819.

Tests used:
Assay in all cases: PBM binding z-score (relative to random genomic background probes); higher = stronger binding; sequences stand for … in GC…GCGATTGACAGCGTAGAATGAAGG
[1] = system: FXR:RXRa (NR concentration 270 nM, RXRa partner concentration 90 nM)
Procedure, shortened: (§1)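 Scanned fluorescence from custom Agilent 4×180K protein-binding microarrays was regression-normalized. Binding z-scores use random background probes as reference. Ligand-free nuclear receptor dimers were incubated on the arrays for 1 h and detected with antibodies against each partner (one per run).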

[2] = system: LXRa:RXRa (NR concentration 270 nM, RXRa partner concentration 90 nM)
Procedure, shortened: as §1

[3] = system: LXRa homodimer (NR concentration 270 nM)
Procedure, shortened: as §1

[4] = system: LXRb:RXRa (NR concentration 270 nM, RXRa partner concentration 90 nM)
Procedure, shortened: as §1

[5] = system: LXRb homodimer (NR concentration 270 nM)
Procedure, shortened: as §1

[6] = system: PPARa:RXRa (NR concentration 270 nM, RXRa partner concentration 90 nM)
Procedure, shortened: as §1

[7] = system: PPARg:RXRa (NR concentration 180 nM, RXRa partner concentration 90 nM)
Procedure, shortened: as §1

[8] = system: PPARg:RXRa 270nM:90nM, anti-RXR (NR concentration 270 nM, RXRa partner concentration 90 nM)
Procedure, shortened: as §1

[9] = system: PPARg:RXRa 30nM:10nM, anti-RXR (NR concentration 30 nM, RXRa partner concentration 10 nM)
Procedure, shortened: as §1

[10] = system: PPARg:RXRa 90nM:30nM, anti-RXR (NR concentration 90 nM, RXRa partner concentration 30 nM)
Procedure, shortened: as §1

[11] = system: PPARg:RXRa DBDmut IVT, anti-RXR (DBD mutation: RXRa K156A/R161A, NR concentration 270 nM, RXRa partner concentration 90 nM)
Procedure, shortened: as §1

[12] = system: PPARg:RXRa IVT, anti-PPARg (NR concentration 270 nM, RXRa partner concentration 90 nM)
Procedure, shortened: as §1

[13] = system: PPARg DBDmut:RXRa IVT, anti-PPARg (DBD mutation: PPARg1 K132A/R137A, NR concentration 270 nM, RXRa partner concentration 90 nM)
Procedure, shortened: as §1

[14] = system: PPARg DBDmut IVT, anti-PPARg (DBD mutation: PPARg1 K132A/R137A, NR concentration 270 nM)
Procedure, shortened: as §1

[15] = system: PPARg homodimer (NR concentration 180 nM)
Procedure, shortened: as §1

[16] = system: PXR:RXRa (NR concentration 270 nM, RXRa partner concentration 90 nM)
Procedure, shortened: as §1

[17] = system: PXR homodimer (NR concentration 270 nM)
Procedure, shortened: as §1

[18] = system: RARa:RXR (NR concentration 270 nM, RXRa partner concentration 90 nM)
Procedure, shortened: as §1

[19] = system: RARa homodimer (NR concentration 270 nM)
Procedure, shortened: as §1

[20] = system: RARb:RXRa (NR concentration 270 nM, RXRa partner concentration 90 nM)
Procedure, shortened: as §1

Sequence	PBM binding z-score [1]	PBM binding z-score [2]	PBM binding z-score [3]	PBM binding z-score [4]	PBM binding z-score [5]	PBM binding z-score [6]	PBM binding z-score [7]	PBM binding z-score [8]	PBM binding z-score [9]	PBM binding z-score [10]	PBM binding z-score [11]	PBM binding z-score [12]	PBM binding z-score [13]	PBM binding z-score [14]	PBM binding z-score [15]	PBM binding z-score [16]	PBM binding z-score [17]	PBM binding z-score [18]	PBM binding z-score [19]	PBM binding z-score [20]
ATCTCTAGGTAAAAATAGTTCAGTGAATGCAAAT	0.334	4.28	0.864	0.965	0.656	0.534	0.601	0.436	0.563	0.283	1.13	1.46	0.671	1.22	0.455	0.922	1.12	0.59	1.51	0.993
GCTGCTAGGTCAACTGATGGTCAGCTGAAGCTCG	4.05	3.09	0.169	1.83	-0.22	3.62	2.6	2.86	0.554	2.21	4.69	3.93	-0.679	-0.202	1.06	1.45	-0.515	2.72	-0.515	4.31
TCAATGAGGTTAAAGATCAGGGAACGTGGCGTCG	3.28	2.48	-0.228	1.66	0.0519	4.25	5.03	5.65	5.03	5.65	2.63	2.57	0.383	0.398	0.433	1.83	-0.0283	3.15	0.278	2.04
TAGCCTAGGTCATGTGCCAGTATACCACGCGAAC	4.24	3.24	0.572	2.7	0.626	3.58	2.79	2.86	0.838	2.06	1.78	3.01	0.0994	0.0439	1.55	1.53	-0.113	2.34	-0.178	3.74
TAGCCTAGGTCATGGGGCAGTATACCACGCGAAC	4.95	3.44	0.357	3.37	0.499	4.39	5.11	4.52	1.89	3.69	1.45	3.74	0.479	0.305	1.67	1.78	-0.439	3.21	-0.03	3.79
ATATCTAGGTAACAAGTTCAGTGAAAGAGAGGAC	0.903	1.07	0.574	0.857	0.917	3.32	5.22	4.43	2.41	4.16	6.96	6.85	2.71	2.4	1.51	1.64	1.49	0.979	1.72	1.58
TAGCCTAGGTCATCCGGGCCAGTATAGTGTCGGC	4.52	3.54	0.755	2	0.281	3.48	1.95	2.35	0.0412	1.5	1.42	2.94	0.0914	-0.657	1.35	2.07	0.0405	2.61	-0.259	3.77
TCTCGGAGGACACGTAAGGTCAGAGCTCGACATC	2.43	3.03	1.46	2.1	-0.238	2.29	0.563	1.42	1.78	1.58	1.32	0.521	0.00634	-0.877	1.75	3.15	0.734	3.13	0.0447	3.41
ATCGCTAGGTAACAAGTTCAGTGAAAGAGAGGAC	-0.045	0.0443	-0.0365	-0.0294	-0.328	0.506	0.393	0.468	-0.139	0.219	-0.0634	0.674	0.226	0.479	0.192	1.13	1.05	0.46	-0.284	1.38
CGTCCAAGTTCAGAGAGGTCAGTGAATGCCGAGT	3.32	3.64	3.27	3.1	0.431	3.19	0.531	1.5	-0.176	0.671	0.453	0.71	-0.268	-0.219	4.09	6.4	13	3.9	1.51	4.09
ATATGTAGGTTATGGGTCATTCAGGTTGGTTCGC	3.1	3.26	1.87	3.22	1.22	5.51	9.66	8.74	8.22	9.39	7.25	7.26	2.55	1.93	3.33	4	1.51	3.63	2.31	2.52
GATACAGGGTCAAGGCCACAGTACGCGTATTGAT	6.86	4.11	0.0617	3.76	-0.0921	5.98	6.37	5.82	2.54	4.69	2.24	4.31	0.644	0.508	2.25	4.14	0.451	4.64	0.787	4.67
ATCGAAAGGTCGAACGTGAGTATACCCACCCGAA	4.36	3.99	0.856	3.32	1.01	4.39	2.81	2.76	1.14	2.12	0.292	1.49	1.19	0.459	1.65	2.61	0.229	2.83	0.171	3.75
CTGAGTAGGTTATGGGGCATTCAGGCAACGGTGA	0.204	0.0795	0.0598	0.763	-0.118	2.8	4.62	5.02	3.08	5.01	4.73	4.47	0.603	-0.059	0.463	0.0232	0.0116	0.559	-0.472	0.942
